Data on seven molecules can be found in PubChem BioAssay (Tox21).

Unmarked numbers belong to inactive results. Results filed as inconclusive are left out. Active and inactive are the calls of the source. Unless noted, calls come from the whole dose curve; as a rule, active = well fitted curve in the direction sought with a large enough effect in the repeat runs; inconclusive = weak or mixed curves; inactive = no such curve, though single readings can be large; an effect the other way counts as inactive or inconclusive.

Assay [1] is described as follows: qHTS assay for small molecule agonists of the p53 signaling pathway (AID 651631; calls by dose curve; note: nearly all actives have a fitted effect of over 15% in size). In a few lines:
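Stably transfected HCT-116 cells (beta-lactamase behind p53 response elements) get compounds after a 5 h settling period; 16 h later at 37 °C, FRET substrate is loaded and fluorescence read after 2 h.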

The nature of assay [2]: qHTS assay for small molecules that induce genotoxicity in human embryonic kidney cells expressing luciferase-tagged ATAD5 (AID 651632). Note: nearly all actives have a fitted effect of over 15% in size. An outline of the steps: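 HEK293T cells carrying a luciferase reporter tagged to ATAD5 were exposed to compound or DMSO vehicle for 16 hr at 37C, 5% CO2. Amplite was added, and after 30 min at room temperature luciferase activity was read as a marker of ATAD5 induction.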
Background: qHTS replaces the single test concentration by a dilution series.

Assay [3] is described as follows: qHTS assay for small molecule agonists of the p53 signaling pathway - cell viability (AID 651633; calls by dose curve;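 note: p53RE-bla HCT reporter cells with a stable beta-lactamase p53 reporter; series mostly up to about 83 µM; nearly all actives have a fitted effect of over 30% in size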). An outline of the steps:
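p53RE-bla cells, seeded at 4,000 per well and rested 5 h at 37 C/5% CO2, received compounds in DMSO for 16 h at 37 C. CellTiter-Glo was then added, and luminescence was read after 30 min at room temperature to gauge cytotoxicity.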

Assay [4] in a line: qHTS assay for small molecules that induce genotoxicity in human embryonic kidney cells expressing luciferase-tagged ATAD5 - cell viability (AID 651634; calls by dose curve; note: nearly all actives have a fitted effect of over 25% in size). An outline of the steps:
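HEK293T cells expressing luciferase-tagged ATAD5 were exposed to compound or DMSO for 15.5 hr at 37C, 5% CO2. Viability was then read as live-cell protease activity by CellTiter-Fluor fluorescence after 30 min at 37C.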

A short description of assay [5]: qHTS assay for small molecule disruptors of the mitochondrial membrane potential - cell viability (AID 720634; calls by dose curve;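 note: human HepG2 liver cancer cells; series mostly up to about 83 µM; nearly all actives have a fitted effect of over 20% in size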). In a few lines: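 HepG2 cells seeded overnight at 37 C, then exposed to compound or DMSO for 1 hr at 37 C, 5% CO2. m-MPI dye added, then CellTiter-Glo for 30 min at room temperature; viability read as ATP luminescence.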
The nature of assay [6]: qHTS assay to test for compound auto fluorescence at 590 nm (red) in HepG2 cells (AID 720674). An outline of the steps: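 Rose Bengal sodium served as the red fluorophore standard. HepG2 monolayers (overnight attachment, MEM with 10% FBS) were exposed to test compounds for 1 hr at 37 C and read at Ex 540/Em 590 nm.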
Assay [7] is described as follows: qHTS assay to test for compound auto fluorescence at 535 nm (green) in HepG2 cells (AID 720675).
Assay [8] can be described thus: qHTS assay to test for compound auto fluorescence at 460 nm (blue) in HEK293 cells (AID 720678). An outline of the steps: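 HEK293, 2,000 cells/well, 10% dialyzed FBS; attach 4-5 hr 37C; pin compound or DMSO; o/n 37C/5% CO2; fluorescence 405/460 nm; triamterene-equivalent units.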
A short description of assay [9]: qHTS assay to test for compound auto fluorescence at 590 nm (red) in HEK293 cells (AID 720679). In a few lines: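 Intensity at 540nm excitation and 590nm emission is reported as Rose Bengal sodium-equivalent autofluorescence. Measurements followed overnight exposure (37C, 5% CO2) of HEK293 cells, 2,000 per well, to 23 nL compound.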
The nature of assay [10]: qHTS assay to test for compound auto fluorescence at 535 nm (green) in HEK293 cells (AID 720680).
Assay [11] can be described thus: qHTS assay to test for compound auto fluorescence at 460 nm (blue) in HEK293 cell free culture (AID 720681). In a few lines:
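Test compounds were pinned into cell-free culture medium (DMEM with 10% FBS) and fluorescence was read directly at Ex/Em 405/460 nm. Signals were expressed as fluorescence equivalents of triamterene, with DMSO vehicle as control.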

The nature of assay [12]: qHTS assay to test for compound auto fluorescence at 590 nm (red) in HEK293 cell free culture (AID 720683). In a few lines:
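Tox21 10K library compounds were pinned into cell-free DMEM with 10% FBS and fluorescence was read at excitation 540 nm. Activity is expressed as Rose Bengal sodium equivalency.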

Assay [13] in a line: qHTS assay to test for compound auto fluorescence at 590 nm (red) in HepG2 cell free culture (AID 720684). In a few lines:
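Measured in medium alone (MEM containing 10% FBS) following pintool addition of compound; emission at 590 nm with 540 nm excitation, referenced to Rose Bengal sodium.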

Assay [14] can be described thus: qHTS assay to test for compound auto fluorescence at 460 nm (blue) in HepG2 cell free culture (AID 720685). An outline of the steps: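 Compound (23 nL) or DMSO pinned into cell-free MEM with 10% FBS; blue fluorescence read at 405/460 nm excitation/emission, expressed as auto-fluorescence equivalency to triamterene.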
Assay [15] can be described thus: qHTS assay to test for compound auto fluorescence at 535 nm (green) in HepG2 cell free culture (AID 720686).
Assay [16] is described as follows: qHTS assay to test for compound auto fluorescence at 460 nm (blue) in HepG2 cells (AID 720687). An outline of the steps: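 Cells (2,000/well in MEM with 10% FBS) attached overnight at 37 C, then were exposed to compound or DMSO for 1 hr at 37 C, 5% CO2. Fluorescence read at Ex/Em 405/460 nm, expressed as triamterene-equivalent signal.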
Assay [17] can be described thus: qHTS assay for small molecule disruptors of the mitochondrial membrane potential (AID 720635). Note: potency is the fitted concentration of half-maximal effect. An outline of the steps:
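HepG2 cells (2,000/well) attached overnight at 37C, then took compound for 1 hr at 37C, 5% CO2. Mito-MPS dye was added for 30 min; fluorescence was read at 490/535 nm (monomers) and 540/590 nm (aggregates).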

Assay [18] has as its target Glucocorticoid receptor (Homo sapiens) (UniProt P04150). The assay is described as follows: qHTS assay to identify small molecule agonists of the glucocorticoid receptor (GR) signaling pathway (AID 720691; active = well fitted activation curve with a large enough effect in the signal ratio in the repeat runs, not every such curve was filed as active; the % refers to the signal ratio). An outline of the steps:
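GR-bla HeLa cells (beta-lactamase reporter under glucocorticoid response element) were plated 4 h at 37 C/5% CO2, given compounds in DMSO, and incubated 18 h at 37 C. LiveBLAzer B/G FRET substrate was added for 2 h at room temperature, then fluorescence intensity read.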

The target is the same in assay [19]. In words: qHTS assay to identify small molecule antagonists of the glucocorticoid receptor (GR) signaling pathway (AID 720692; active = well fitted inhibition curve with a large enough effect in the signal ratio in the repeat runs, not every such curve was filed as active; the % refers to the signal ratio). An outline of the steps:
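GR-bla HeLa cells (beta-lactamase reporter under glucocorticoid response element) were pre-plated 4 h at 37 C, treated with compounds plus 5 nM dexamethasone (final) for 18 h, then read by LiveBLAzer B/G FRET fluorescence after 2 h.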

Assay [20] in a line: qHTS assay to test for compound auto fluorescence at 535 nm (green) in HEK293 cell free culture (AID 720682). An outline of the steps:
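Using fluorescein as calibrant, autofluorescence was quantified at 485/535 nm in cell-free DMEM containing 10% FBS after pintool addition of compound or vehicle.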
% is set by controls: 0 for no effect and ±100 for the full control effect.

Glucocorticoid receptor (Homo sapiens), sequence (P04150 whole entry, looked up): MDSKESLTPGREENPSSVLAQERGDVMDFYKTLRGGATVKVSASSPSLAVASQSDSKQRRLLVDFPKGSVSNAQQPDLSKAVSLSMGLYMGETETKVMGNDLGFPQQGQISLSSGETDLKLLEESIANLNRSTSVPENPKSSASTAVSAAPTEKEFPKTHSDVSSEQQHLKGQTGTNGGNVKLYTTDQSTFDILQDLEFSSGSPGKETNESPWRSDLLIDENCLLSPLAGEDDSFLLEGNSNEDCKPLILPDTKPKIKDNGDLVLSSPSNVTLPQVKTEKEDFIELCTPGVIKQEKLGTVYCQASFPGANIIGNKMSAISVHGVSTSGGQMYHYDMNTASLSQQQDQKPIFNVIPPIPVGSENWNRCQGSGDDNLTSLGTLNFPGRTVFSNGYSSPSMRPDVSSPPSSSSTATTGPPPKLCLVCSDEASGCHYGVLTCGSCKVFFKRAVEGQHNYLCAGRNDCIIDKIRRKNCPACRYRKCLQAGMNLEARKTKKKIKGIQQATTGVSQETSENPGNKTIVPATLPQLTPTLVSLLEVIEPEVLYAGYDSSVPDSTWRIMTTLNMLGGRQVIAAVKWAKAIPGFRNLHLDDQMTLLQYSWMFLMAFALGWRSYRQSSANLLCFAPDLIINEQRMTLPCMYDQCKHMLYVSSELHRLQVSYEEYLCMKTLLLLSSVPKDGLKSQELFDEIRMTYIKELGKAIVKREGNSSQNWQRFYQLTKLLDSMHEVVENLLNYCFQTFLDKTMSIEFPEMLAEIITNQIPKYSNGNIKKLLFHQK

Consider `C=CCCCCCCCCC(=O)OCC`, for which the Potency result in assay [1], in assay [2], in assay [3] and in assay [4] was “inactive” in each case. In addition, the molecule was classed as inactive in [5], in assay [6], in [7], in [8], in [9] and in assay [10]. Further, the call in [11], in assay [12], in assay [13], in assay [14], in [15] and in assay [16] was inactive.

In the case of `CC12CCC(C(=O)C1=O)C2(C)C` (configuration not stated), the Potency result in [1], in assay [2], in [3], in assay [4], in [17] and in [18] was “inactive” each time. In addition, the molecule was called inactive in assay [6], in assay [7], in [8], in [9], in [10] and in [11]. In addition, the outcome in [12], in [13], in [14] and in assay [15] was inactive.

Turning to `Cc1ccnc(NS(=O)(=O)c2ccc(N)cc2)n1`, the Potency entry in [1], in assay [2], in assay [3], in [4], in assay [17] and in assay [19] was “inactive” throughout. For the same molecule, in assay [6], the fluorescence, relative to Rose Bengal was 0.0946% [at 18.6 µM]. For the same molecule, the values for the fluorescence, % of fluorescein control in [7] and in assay [15] were 0.0423% [at 18.6 µM] and 0.0314% [at 18.6 µM], respectively. The fluorescence, % of triamterene in assay [8] was 0.0233% [at 18.6 µM]. For the same molecule, the fluorescence, % of fluorescein in assay [10] was -0.0062% [at 18.6 µM]. Moreover, the fluorescence, % of fluorescent control is -0.0731% [at 18.6 µM] in [11], -0.145% [at 18.6 µM] in assay [12] and -0.0164% [at 18.6 µM] in assay [16]. For the same molecule, the fluorescence, % of Rose Bengal in assay [13] is 0.0665% [at 18.6 µM].

For `CC(N)C12CC3CC(CC(C3)C1)C2` (configuration not stated), the Potency entry in assay [1], in assay [2], in assay [3] and in [4] was “inactive” throughout. Further, the molecule was classed as inactive in assay [6], in assay [7], in [8], in [9], in [10] and in assay [11]. The result in assay [20], in assay [12], in assay [13], in assay [14] and in [15] was inactive.

On to `Cc1ccc(C(=O)c2ccc(CC(=O)O)n2C)cc1`, for which the Potency entry in assay [1], in assay [2], in [3] and in assay [4] was “inactive” in each case. In addition, the fluorescence, relative to Rose Bengal in [6] was 0.352% [at 18.6 µM]. The fluorescence, % of fluorescein control in [7] was 0.0458% [at 18.6 µM]; in assay [15], -0.0798% [at 18.6 µM]. Moreover, the fluorescence, % of triamterene in assay [8] is -0.184% [at 18.6 µM]. In addition, the fluorescence, % of fluorescent control in assay [9] was 0.256% [at 18.6 µM]; in assay [11], 0.0612% [at 18.6 µM]; in [12], 0.0035% [at 18.6 µM]; in assay [14], -0.117% [at 18.6 µM]; in assay [16] it was -0.0013% [at 18.6 µM]. Further, in [10], the fluorescence, % of fluorescein is -0.0701% [at 18.6 µM]. In addition, the activity change in assay [20] is -0.0078% [at 18.6 µM]. In addition, in [13], the fluorescence, % of Rose Bengal is 0.0726% [at 18.6 µM].

Turning to `CN(C)CCN(C)CCN(C)C`, the Potency result in assay [1], in assay [2], in [3], in [4], in [18] and in [19] was “inactive” each time. Further, the call in assay [6], in [7], in assay [8], in assay [9], in [10] and in assay [11] was inactive. For the same molecule, the molecule was classed as inactive in assay [20], in assay [12], in assay [13], in [14], in assay [15] and in [16].

On to `COC(=O)Nc1ccc(Cl)c(Cl)c1`, for which the Potency entry in [1], in assay [2], in [3], in assay [4] and in assay [18] was “inactive” throughout. Moreover, in assay [17], the Potency is 60.8 µM (active). Further, the molecule was called inactive in [6], in assay [7], in [10], in assay [11], in [20] and in assay [12]. Besides, the result in assay [13], in assay [14], in assay [15] and in assay [16] was inactive.
